Measured values taken from publication PMC5540273 (PLoS ONE, 2017).

system: KIT-autoinhibited; conditions: concentration: 1 μM, replicates: in singlicate; n = 1
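Also: KINOMEscan kinase panel screen.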

Row | Compound | %Inh
1 | CCc1nc(-c2cccc(C)c2)c(-c2ccnc(NCc3ccccc3)c2)s1 | 0%
2 | O=c1cc(N2CCOCC2)nc2n(Cc3cccc4ccccc34)ccn12 [GSK2333389] | 0%
3 | CN1c2ccc(NCc3ccc(F)cc3)cc2-c2c(cnn2C)S1(=O)=O | 0%
4 | Cc1ccc(NC(=O)c2ccnc(N3CCN(C)CC3)c2)cc1-c1ccc(C(=O)NCC2CC2)cc1 [GW775604] | 0%
5 | Cc1ccc(C(=O)NCC(N)=O)cc1-n1c(C)cc(OCc2ccc(F)cc2F)c(Br)c1=O | 0%
6 | COCCNC(=O)c1ccc(-c2cc(C(=O)NC3CC3)cc(F)c2C)cc1 [GW868318] | 24%
7 | COc1ccc(Nc2ncc(C#N)c(Nc3ccccc3C(N)=O)n2)cc1N1CCN(C)CC1.Cl [GSK1558669] | 96.1%
8 | COc1ccc(S(=O)(=O)NC2CCN(c3cc(C)nc(Nc4cccc(C#N)c4)n3)CC2)cc1.O=C(O)C(F)(F)F [GSK1653539] | 0%
9 | COc1ccc(Nc2nccc(N3CCC(NC(=O)Nc4cc(C)ccc4C)C3)n2)cc1 (stereo not shown) [GSK1379741] | 0%
10 | CC(C)(C)n1cnc2c(N)ncnc21 [SKF-97359] | 30%
11 | COc1cc2ncn(-c3cc(OCc4sccc4Cl)c(C(N)=O)s3)c2cc1OC [GSK448459] | 0%
12 | COC(=O)Nc1nc2cc(Oc3ccc(NC(=O)Nc4cc(F)ccc4F)cc3)ccc2[nH]1.Cl [GW701424] | 30%
13 | Cc1c2ccc(N(C)c3ccnc(Nc4cccc(S(N)(=O)=O)c4)n3)cc2nn1Cc1ccccc1.Cl.Cl [GW787226] | 86%
